Most compounds without a hit are left out; they make up all but 11% or so of the library.
Pf growth 96h – Primary qHTS for delayed death inhibitors of the malarial parasite plastid, 96 hour incubation. AID 504834, 2011. Potency, µM (titrated, usually from 28.7 µM), without a hit: at the top dose activity change, negative = inhibition, most hits filed as inhibitors. 6.9% of 320,000 active. P. falciparum luciferase reporter growth, 96 h
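P. falciparum expressing integrated firefly luciferase, in erythrocytes at 2% hematocrit, 0.05% parasitemia, incubated with compounds 96 h at 37 C, 5% CO2. Growth inhibition read as loss of luminescence; two-generation exposure targets delayed-death apicoplast inhibitors.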
AMA1 RON2 block – qHTS for Inhibitors of AMA1-RON; Towards Development of Antimalarial Drug Lead: Primary Screen | AlphaScreen AMA1-biotinylated RON2 peptide binding | AID 720542, 2013 | Plasmodium falciparum AMA1 (3D7) - RON2 peptide interaction | 0.2% of 360,000 active | Potency, µM (titrated, usually from 58.2 µM), for the others: at the highest dose activity change, negative = inhibition, most hits filed as inhibitors;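 also: 0% = vehicle wells and -100% = peptide control; nearly all actives have a fitted effect of over 45% in size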
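AMA1 (3D7) with his tag at 25 nM final met compounds first, then biotinylated RON2 peptide at 25 nM; detection used donor plus acceptor beads, 10 µg/mL apiece, read by AlphaScreen after 30 min at room temperature.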
HCV inhibitor – qHTS Assay for Inhibitors of Hepatitis C Virus (HCV) | Huh7.5.1 HCVcc-Cre infection, luciferase reporter, 44 h | Potency, µM (titrated, usually from 41.8 µM), without a hit: at the highest dose activity change, negative = inhibition, hits mostly inhibitors | 3.4% of 340,000 active | AID 651820, 2012
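Cells (1,000/well) were plated 4 h before compound, then infected with HCVcc-Cre virus (~0.5 moi). After 44 h further culture, infection was read as luciferase luminescence following a 15 min substrate incubation at room temperature.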
Pf growth 48h – Primary qHTS for delayed death inhibitors of the malarial parasite plastid, 48 hour incubation. 5.9% of 310,000 active. Potency, µM (top dose mostly 28.7 µM), without a hit: top-dose activity change, negative = inhibition, hits mostly inhibitors. P. falciparum luciferase growth in erythrocytes, 48 h
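Here the parasites carry a stable luciferase gene and grow inside erythrocytes in Albumax-based RPMI medium with compound for one erythrocytic cycle. Activity is scored as loss of luminescent signal.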
* = called active by the depositor; ? = inconclusive; · = no result given; ! = a repeat was not active; [ ] = dose if it differs, or a comment. Calls follow the shape of the dose curve; as a rule, active = well fitted curve in the direction sought with a large enough effect; inconclusive = small, poorly fitted or top-dose-only effect, or another doubt; inactive = no such curve, though single readings can be large; an effect the other way counts as inactive or inconclusive. Unless noted, % is scaled to controls: 0 for no effect and ±100 for the full control effect; potency is read from the fitted curve at half-maximal effect.

SMILES | Pf growth 96h | AMA1 RON2 block | HCV inhibitor | Pf growth 48h
COc1ccccc1NC(=O)CSc1nnc(-c2ccccn2)n1Cc1ccco1 | 11.7µM* | 1.2% | -7.8% | ?
CC(C)COC(=O)N1CCCC(c2cc(C(=O)Nc3ccccc3Cl)no2)C1 (stereo unspecified) | · | 16.1% | · | ·
CCOc1ccc(NC(=S)N(C)C)cc1 | 42.0% | 5.9% | -3.1% | 14.4%
Cc1sc2nc(SCc3ccc(C(=O)O)cc3)n(Cc3ccco3)c(=O)c2c1C | 5.0% | -5.5% | 13.0% | -17.2%
COc1cccc(NC(=O)N(Cc2cc3cc(C)cc(C)c3[nH]c2=O)CC2COCCO2)c1 (stereo unspecified) | 61.0% | -2.4% | ? | 9.28µM*
COc1ccc(OC(C)C(=O)Nc2cccc(F)c2)cc1 (stereo unspecified) | 1.04µM* | 10.1% | -22.0% | -5.0%
Cc1ccc2nc(/C(C#N)=C/c3ccccc3C(=O)O)[nH]c2c1 | ? | 98.6% | 11.9% | 2.08µM*
COc1ccc(N(CC(O)Cn2c3ccccc3c3ccccc32)S(=O)(=O)c2ccccc2)cc1 (stereo unspecified) | 10.4µM* | -3.6% | ? | ?
Cc1oc(-c2ccc3c(c2)OCCO3)cc1C(=O)NC(Cc1ccccc1)C(=O)O (stereo unspecified) | 22.4% | -13.9% | 5.5% | -18.1%
COc1ccccc1C(=O)NCCC(=O)Nc1ccc(S(=O)(=O)Nc2ncccn2)cc1 | -28.3% | -9.0% | 6.8% | ?
CCS(=O)(=O)CCSC1OC(COC(C)=O)C(OC(C)=O)C(OC(C)=O)C1OC(C)=O (stereo unspecified) | 10.8% | -2.5% | 16.3% | 5.4%
NC(=O)c1ccc[n+]([C@@H]2O[C@H](COP(=O)([O-])OP(=O)(O)OC[C@H]3O[C@@H](n4cnc5c(N)ncnc54)[C@@H](O)[C@@H]3O)[C@@H](O)[C@@H]2O)c1 | -20.2%[12.8 µM] | · | · | -7.6%[12.8 µM]
C/C(N=Nc1nc2ccccc2s1)=N\Nc1ccccc1O | 7.9% | 45.7% | ? | 2.62µM*
CC(=O)c1ccc(OCC(O)CN2CCN(Cc3ccc4c(c3)OCO4)CC2)cc1 (stereo unspecified) | 4.15µM*! | 6.5% | ? | -3.1%
Cn1c(CNC(=O)c2ccco2)nnc1SCC(=O)c1ccc(Br)cc1 | -8.0% | 7.1% | 13.1% | 37.3%
COc1ccc(-n2c(C)nc3sc4c(c3c2=O)CCC4)cc1 | 4.65µM* | -19.0% | -0.1% | 14.0%
CN(C)/C=C/C(=O)c1nnn(C2CCCCC2)c1NC1CCCCC1 | · | -3.4% | -26.7% | 5.22µM*
O=C(CCS(=O)(=O)c1cccc2nonc12)NCc1ccc(Cl)cc1 | -2.3% | 4.1% | 13.2% | -6.9%
Cc1ccccc1OCC(=O)Nc1ccc(C(=O)Nc2ccccc2C(=O)O)cc1 | ? | -9.0% | 2.7% | ?
CCOC(=O)c1c(C)[nH]c2c1cc(O)c1ccccc12 | ? | 11.1% | ? | 0.147µM*
O=C(c1ccccc1)c1c2c(cc3sc4ccccc4[n+]13)-c1cccc3cccc-2c13 | 0.465µM* | -15.8% | ? | 0.928µM*
S=C(Nc1cccc(Cl)c1)Nc1ccccc1Oc1ccccc1 | 11.7µM* | -10.1% | ? | 20.6%
Cc1ccc(NC(=O)c2sc(N)nc2-c2ccc([N+](=O)[O-])cc2)c(C)c1 | 0.0% | 1.6% | -24.4% | -1.1%
CCCCCCN(C(=O)CCCCCN1C(=O)NC(c2ccc(-c3ccccc3)cc2)C(C(=O)OCc2ccccc2)=C1C)C(C(=O)NCCCC)c1ccc(O)cc1 (stereo unspecified) | 2.08µM* | · | -1.8%[8.37 µM] | ?
Cc1ccc(C(=O)OCN2C(=O)c3ccccc3C2=O)o1 | 76.6% | -3.1% | -13.6% | 4.5%
SMILES | Pf growth 96h | AMA1 RON2 block | HCV inhibitor | Pf growth 48h
O=C(Nc1cc(S(=O)(=O)N2CCOCC2)ccc1N1CCCCC1)c1ccccc1 | 4.65µM* | -9.3%[11.6 µM] | ? | ?
CCN(CC(=O)NC(C)(C)C)Cc1nc2c(Br)cc(Br)cc2c(=O)[nH]1 | 9.28µM* | 76.7% | ? | 11.7µM*
Cc1ccc(O)c(C(=O)c2cnc3c(c2)COc2ccccc2-3)c1 | ? | ? | 10µM* | 4.15µM*
COc1ccc(C)cc1NC(=O)CSc1nnc(COc2ccccc2)n1Cc1ccco1 | 10.4µM* | -2.6% | -27.5% | ?
CCOC(=O)c1sc(NC(=O)c2cccc(S(=O)(=O)N(CC)CC)c2)cc1C | 2.08µM* | -7.0% | ? | ·
O=C1N=C(N2C=CC(=C3C=CNC=C3)C=C2)/C(=C/N=NC(=O)c2ccccc2)S1 | ? | 14.1% | 28.3% | -5.9%
Cn1c(N2CCCC2)nc2c1c(=O)n(Cc1cccc(F)c1)c(=O)n2C | 10.4µM* | -1.3% | ? | ?
Cc1nn(Cc2cccc(C(=O)N3N=C(C(F)F)CC3(O)C(F)F)c2)c(C)c1[N+](=O)[O-] (stereo unspecified) | -26.5% | 16.1% | ? | ·

Screening results as filed in PubChem.
